According to PubChem BioAssay AID588458 (Sanford-Burnham Center for Chemical Genomics, 2011):
“And” between values parts separate entries of the source, which are not always exact repeats. Identical values can stand only once. Screen size: about 360,000 compounds; about 3,000 (0.83%) were called active. Rule as the data show it: active = inhibition above about 50%; inactive = the rest. The entries come from a sample that favours actives as a whole. Some compounds were tested as several samples or in several runs, with calls that do not always agree.

Molecular target: DNA (cytosine-5)-methyltransferase 1 (Homo sapiens) (UniProt P26358)
Sequence (P26358 504-1616 limits assumed): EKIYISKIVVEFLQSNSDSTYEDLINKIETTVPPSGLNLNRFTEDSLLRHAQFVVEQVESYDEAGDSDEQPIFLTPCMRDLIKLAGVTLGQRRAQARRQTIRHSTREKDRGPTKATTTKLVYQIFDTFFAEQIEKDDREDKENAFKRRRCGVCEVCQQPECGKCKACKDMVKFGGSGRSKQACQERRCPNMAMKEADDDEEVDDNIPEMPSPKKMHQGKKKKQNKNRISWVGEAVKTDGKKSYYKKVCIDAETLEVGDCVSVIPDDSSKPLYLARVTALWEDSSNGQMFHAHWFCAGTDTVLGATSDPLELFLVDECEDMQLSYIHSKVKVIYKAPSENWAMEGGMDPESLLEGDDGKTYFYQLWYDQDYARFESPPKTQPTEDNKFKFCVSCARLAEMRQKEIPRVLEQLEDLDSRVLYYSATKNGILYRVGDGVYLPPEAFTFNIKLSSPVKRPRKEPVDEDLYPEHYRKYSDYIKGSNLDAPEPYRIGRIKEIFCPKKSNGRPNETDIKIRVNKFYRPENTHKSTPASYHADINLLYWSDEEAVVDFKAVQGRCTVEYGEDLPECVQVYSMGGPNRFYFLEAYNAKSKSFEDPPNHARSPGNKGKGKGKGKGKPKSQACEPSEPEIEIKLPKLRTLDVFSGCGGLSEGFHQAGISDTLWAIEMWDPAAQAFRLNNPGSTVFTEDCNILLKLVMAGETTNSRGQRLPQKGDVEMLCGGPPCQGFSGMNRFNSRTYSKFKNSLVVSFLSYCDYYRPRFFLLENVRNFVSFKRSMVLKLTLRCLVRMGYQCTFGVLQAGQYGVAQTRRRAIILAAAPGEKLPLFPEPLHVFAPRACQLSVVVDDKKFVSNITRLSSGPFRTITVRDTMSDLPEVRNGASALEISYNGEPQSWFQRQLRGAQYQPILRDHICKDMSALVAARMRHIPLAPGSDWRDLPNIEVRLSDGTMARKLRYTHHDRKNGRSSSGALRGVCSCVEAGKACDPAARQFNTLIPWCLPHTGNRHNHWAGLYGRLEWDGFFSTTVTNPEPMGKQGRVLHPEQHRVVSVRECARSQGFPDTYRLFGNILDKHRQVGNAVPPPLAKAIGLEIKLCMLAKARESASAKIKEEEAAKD
Assay: inhibition of DNA methyltransferase DNMT1 – biochemical, molecular beacon, fluorescence, HinP1I cleavage, uHTS, primary screen (AID 588458)
Details: at 10 µM, stronger effect = higher value

SMILES	inhibition (reported as % activation of signal)
COc1ccccc1NC(=O)C(CC(=O)O)Cc1cc(C)cc(C)c1 (stereo unspecified)	7.02% (inactive)
Cc1ccc(C(=O)NNC(=O)CSc2nnc3ccccn23)cc1	-3.3% (inactive)
CCCS(=O)(=O)NC(=O)C1(C)CCN(C(=O)c2sccc2C)C1 (stereo unspecified)	-0.36% (inactive)
CCc1ccc(NC(=O)C(=O)NNC(=O)c2cccs2)cc1	1.5% (inactive)
O=S(=O)(NCCc1ccc(Cl)cc1)c1cccs1	-0.79% (inactive)
CCOc1cccc(/C=N/N2C(=O)CSC2=S)c1O	-12.4% (inactive)
COc1ccc(NCc2nnc(SCc3ccccc3)n2-c2ccc(OC)cc2)cc1	-3.05% (inactive)
Cn1cccc1Cc1nnc(SCC(=O)NCc2ccc3c(c2)OCO3)n1CCc1ccccc1	6.75% (inactive)
COc1cc(C(=O)Nc2cc(C(F)(F)F)ccc2-n2cncn2)cc(OC)c1OC	-2.48% (inactive)
O=C(COC(=O)c1ccccc1)Nc1ccccc1Sc1ccccc1	0.84% (inactive)
CSc1ccc(CNC(=O)c2ccc(NC(=O)C3=CSCCO3)cc2)cc1	62.1% (active)
CCOc1cc(/C=C/C(=O)OCC(=O)NCCN2C(=O)CSC2=O)ccc1OCC(C)C	8.03% (inactive)
CCc1c(C)c2c(C)[nH]nc2oc1=O	-3.15% (inactive)
O=C(OCCO)c1cc(Cl)c(C(=O)OCCO)cc1Cl	-0.85% (inactive)
CCc1cc(CNC(=O)CC2C(=O)NCCN2Cc2ccccc2C(F)(F)F)on1 (stereo unspecified)	-2.03% (inactive)
CC1CN(C(=O)c2cccc(NS(=O)(=O)c3ccc(Br)cc3)c2)CC(C)O1 (stereo unspecified)	6.97% (inactive)
NC(=O)COc1ccc(NC(=O)c2ccccc2-c2ccccc2)cc1	1.27% (inactive)
CO/N=C(\C(=O)N[C@@H]1C(=O)N2C(C(=O)O)=C(COC(C)=O)CS[C@H]12)c1csc(N)n1 (stereo in doubt)	20.2% (inactive) and 7.93% (inactive) and 65.2% (active)
CCc1nnc(NS(=O)(=O)c2ccc(NC(=S)NC(=O)/C=C/c3cccs3)cc2)s1	9.17% (inactive)
Cc1cc(O)c(Sc2ccccc2)c(=O)o1	4.53% (inactive)
O=C1C(Cl)=C(Oc2ccccc2)C(=O)c2ccccc21	78.2% (active)
CC(C)(C)n1nc(Cc2cccc3ccccc23)c(C#N)c1N	3.39% (inactive)

SMILES	inhibition (reported as % activation of signal)
COc1ccc(NC(=O)CCCC2CCCCC2)c(OC)c1	1.18% (inactive)
NC(=O)COC(=O)c1ccc2c(c1)C(=O)N(Cc1ccco1)C2=O	1.59% (inactive)
CC1(C(=O)NS(=O)(=O)c2ccccc2)CCN1C(=O)Cc1ccc(-c2ccccc2)cc1 (stereo unspecified)	3.68% (inactive)
O=C(Nc1cccc(-c2nc3ccccc3[nH]2)c1)c1ccc(C(=O)Nc2cccc(-c3nc4ccccc4[nH]3)c2)cc1	56.8% (active)
COc1ccc(S(=O)(=O)N2CCC(C(=O)OCC(=O)c3ccccc3)CC2)cc1[N+](=O)[O-]	6.89% (inactive)
CCOC(=O)N1CCN(Cc2nc3c(c(=O)n(C)c(=O)n3C)n2Cc2ccccc2)CC1	1.29% (inactive)
COc1ccc(NC(=O)Cn2c(-c3ccc(OC)cc3)cn(-c3ccc(C)cc3)c2=O)cc1	-10.9% (inactive)
CCc1c(C)nc2c(-c3ccccc3)c(C)nn2c1Nc1ccc(NC(C)=O)cc1	-6.65% (inactive)
Cc1oc(CC(C)C)c(CN2CCCC2)c1C(=O)O	-0.29% (inactive)
N#Cc1ccccc1NC(=O)c1ccc2c(c1)OCO2	2.15% (inactive)
CCS(=O)(=O)C1=NSC2=NC(=O)/C(=C\c3ccc(OS(=O)(=O)c4ccccc4)cc3)C(=N)N21	-8.29% (inactive)
CCOC(=O)c1c(-c2cccc(N)c2)cn2ccccc12	2.56% (inactive)
CCc1ccc(C(=O)C(C)OC(=O)CN2C(=O)NC3(CCCC3)C2=O)cc1 (stereo unspecified)	3.64% (inactive)
CC(CCc1ccc(O)cc1)NCc1ccc(Cl)cc1Cl (stereo unspecified)	1.55% (inactive)
O=C(OCC(=O)N1CCCC1=O)c1cc(S(=O)(=O)N2CCOCC2)ccc1Cl	0.37% (inactive)
COc1ccc(NC(=O)CN(C)C(=O)/C=C/c2cn(Cc3ccccc3)nc2-c2cccnc2)cc1	2.58% (inactive)
Cc1cc(NC(=O)CN2C(=O)NC(CC(C)C)C2=O)no1 (stereo unspecified)	3.08% (inactive)
Cc1ccc(NC(=O)c2cnc(SCC(=O)NCC3CCCO3)n(C)c2=O)cc1 (stereo unspecified)	-0.68% (inactive)
Cc1ccc(C(=O)NNC(=O)c2cc3cc4ccccc4nc3s2)cc1	54.4% (active)
COc1ccc(CCNC(=O)CC2SC(=Nc3cc(C)cc(C)c3)NC2=O)cc1OC (stereo unspecified)	1.89% (inactive)
CCC[C@@H]1C[C@@]1(CCC)[C@@H](NC(=O)c1ccccc1)c1ccc(C(=O)OC)cc1	-1.36% (inactive)
Cc1[nH]c2ccccc2c1C(=O)COC(=O)c1c(-c2ccccc2)noc1C	-10.3% (inactive)

SMILES	inhibition (reported as % activation of signal)
O=S(=O)(Nc1nccs1)c1ccc2c(c1)OCCO2	0.9% (inactive)
CC(C)N(C(=O)CSc1nnc(NC2CC2)s1)c1ccccc1	-1.85% (inactive)
Nc1ccc2nc3c(=O)[nH]c(=S)[nH]c3nc2c1	129% (active)
Cc1cccc(-c2cnc(C(O)c3cc(C)cc(C)c3)[nH]2)c1 (stereo unspecified)	4.05% (inactive)
Cn1c(=O)c2[nH]c(NCC3CCCO3)nc2n(-c2ccccc2)c1=O (stereo unspecified)	3.06% (inactive)
Cc1ccc2nc(-c3ccco3)c(Cc3cccc(Cl)c3)n2c1	-0.88% (inactive)
COc1ccc(Cl)cc1NC(=O)CN(C)C(=O)c1cn(-c2ccccc2)nc1-c1cccs1	-24.5% (inactive)
Clc1cc(NC2CCCCC2)ncn1	1.17% (inactive)
C/C(=N\Nc1ccccc1)c1cccs1	-15% (inactive)
Cc1ccc2[nH]c(=O)c(-c3nc4c(C)cccn4c3NCc3ccco3)cc2c1	50.4% (active)
N/C(=N\S(=O)(=O)c1cc(C(F)(F)F)cc(C(F)(F)F)c1)c1cccs1	3.6% (inactive)
O/N=C1\CC2(Cc3nonc31)OCCO2	77.1% (active)
Cc1cc(O)c(C(=O)/C=C/c2c(F)c(F)c(F)c(F)c2F)c(=O)o1	59.4% (active)
O=C(NCc1ccco1)C1CCCN(S(=O)(=O)c2cnc[nH]2)C1 (stereo unspecified)	-1.66% (inactive)
Cc1noc(C)c1COc1ccccc1C(=O)N(C)CC(=O)Nc1cccc(F)c1	1.78% (inactive)
O=C1NCC(Nc2ccccc2)C(=O)N1 (stereo unspecified)	0.4% (inactive)
O=C(COC(=O)CSc1ccccc1)Nc1ccc(F)cc1F	-0.57% (inactive)
CCN(CC)S(=O)(=O)c1ccc(NC(=O)c2cccnc2Cl)c(NC(=O)c2cccnc2Cl)c1	-0.07% (inactive)
CC(C)C[C@H](NC(=O)C1CC(=O)N(c2ccc3c(c2)OCCO3)C1)C(=O)NC1CCCC1 (stereo partly specified)	-0.87% (inactive)
O=C(COc1ccc([N+](=O)[O-])cc1)Nc1ccc(N2CCCC2)cc1	92.5% (active)
Nc1cccc(-c2cncc(N3CCN(Cc4ccccn4)CC3)n2)c1	-1.68% (inactive)
CC(C)(C)OC(=O)C[C@@H]1C/C=C\C[C@@H](CC(=O)N[C@@H](CO)Cc2ccccc2)C(=O)N2CCC[C@H]2COC1=O	1.28% (inactive)

SMILES	inhibition (reported as % activation of signal)
CCN(Cc1ccncc1)C(=O)CCc1ccccc1	-1.63% (inactive)
CCN(CC)P(=O)(C(NC(=O)OC)C(F)(F)C(F)(F)C(F)(F)C(F)F)N(CC)CC (stereo unspecified)	0.14% (inactive)
O=C(NNc1ccccn1)c1ccc(Cl)nc1	80.7% (active)
CC(=O)[C@@]12O[C@@H]1C[C@H]1[C@@H]3CC[C@H]4C[C@@H](O)CC[C@]4(C)[C@H]3CC[C@@]12C	1% (inactive)
NC(c1ccccc1)c1csc(NC(=O)Nc2cccc(C(F)(F)F)c2)n1 (stereo unspecified)	-22.9% (inactive)
CC(=O)NC1C(Oc2ccc(C)cc2)OC2COC(c3ccco3)OC2C1O (stereo unspecified)	3.51% (inactive)
COC(=O)Nc1nc2ccc(Sc3ccccc3)cc2[nH]1	23.1% (inactive)
O=C(COC(=O)c1cc(=O)[nH]c2ccccc12)Nc1nc(-c2cccc(Br)c2)cs1	-21.4% (inactive)
O=C(COc1ccccc1)Nc1ccc(F)cc1	2.46% (inactive)
Cc1ccc(OCc2nnc(SC3CCc4ccccc4C3=O)n2C)cc1 (stereo unspecified)	-0.48% (inactive)
COc1ccc(OC)c(NC(=O)c2cc(-c3cc(F)ccc3OCC3CCCO3)n[nH]2)c1 (stereo unspecified)	105% (active)
Cc1ccccc1CN1C[C@@H]2C[C@@H](c3cn(C)nc3-c3ccccc3)N3CCC[C@@]23C1=O	-7.15% (inactive)
CC(C)(C)C(=O)N1CCC[C@@]1(CO)C(=O)O	5.81% (inactive)
C=CC[C@@H](CC(=O)N[C@H](CO)Cc1ccccc1)C(=O)N[C@@H](COC(=O)[C@@H](CC=C)Cc1ccc(F)cc1)Cc1c[nH]c2ccccc12	63.8% (active)
CC1(Oc2cccc(F)c2)CCN(Cc2ccccc2OC(F)F)C1 (stereo unspecified)	8.51% (inactive)
COc1cc(C2C3=C(CCCC3=O)OC3=C2C(=O)CCC3)ccc1OCC(=O)Nc1ccccc1	-1.83% (inactive)
O=C(c1cccs1)N1CCC(c2nc3ccccc3s2)CC1	73.8% (active)
CC(C)CCNC(=O)c1ccc2c(Cl)c3c(nc2c1)CCC3	-1.49% (inactive)
CC(C)(C)C1C/C(=C/c2ccco2)C(=O)/C(=C/c2ccco2)C1 (stereo unspecified)	95.9% (active)
CC1(C)Cc2nc3sc4c(SCC(=O)NC(c5ccccc5)c5ccccc5)ncnc4c3cc2CO1	50% (active)
